# Laboratory results from PubChem BioAssay (NCATS).
# Records with an inconclusive call do not appear. Entries that show only a call come without a potency. Values without a mark were called inactive. Calls of active or inactive are those of the source. Unless noted, calls follow the shape of the dose curve; as a rule, active = well fitted curve in the direction sought with a large enough effect; inconclusive = small, poorly fitted or top-dose-only effect, or another doubt; inactive = no such curve, though single readings can be large; an effect the other way counts as inactive or inconclusive.
# Experiments:
# [1] = molecular target: ATP-dependent 6-phosphofructokinase (Trypanosoma brucei brucei) (UniProt O15648); assay: qHTS Assay to Find Inhibitors of T. brucei phosphofructokinase: hit validation (AID 492961);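 also: luminescence reports ADP formed as PFK phosphorylates fructose-6-phosphate with ATP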; details: T. brucei PFK, ADP-Glo luminescence; series mostly up to 24.3 µM
# Summary of the method: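 In this biochemical qHTS validation, titrated compounds were tested against 1.25 nM PFK with 0.1 mM ATP and 0.5 mM F6P. Percent activity came from controls lacking or containing enzyme.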
# [2] = molecular target: Ubiquitin carboxyl-terminal hydrolase 1 (Homo sapiens) (UniProt O94782); assay: Inhibitors of USP1/UAF1: Pilot qHTS (AID 504865); details: purified USP1/UAF1, Ub-rhodamine cleavage fluorescence; series mostly up to 114 µM;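 also: rhodamine fluorescence freed from ubiquitin-rhodamine substrate followed over time; top concentration of the series differs between compounds; nearly all actives have a fitted effect of over 35% in size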
# Summary of the method: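 Enzyme-free wells gave the negative control, while test wells held 1nM USP1/UAF1 preincubated with compound for 15 min at room temperature. Ub-Rho at 150nM final started the reaction, and fluorescence at 480/540 nm was recorded kinetically.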
# [3] = molecular target: Luciferin 4-monooxygenase (Photinus pyralis) (UniProt P08659); assay: Biochemical firefly luciferase enzyme assay for NPC (AID 624030); also: potency is read from the fitted curve at half-maximal effect; nearly all actives have a fitted effect of over 70% in size; details: purified P. pyralis luciferase, luminescence, 5 min; series mostly up to 24.9 µM
# Summary of the method: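 Direct inhibition of firefly luciferase enzyme (10 nM final, 50 mM Tris Acetate) assessed by luminescence within 5 minutes. Percent activity scaled between DMSO and PTC124 positive control, with concentration-effect curves classified by fit quality and response.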
# [4] = S16 Schwann cell viability assay (CellTiter-Glo assay) (AID 624031); details: S16 rat Schwann cells viability, 24 h; series mostly up to 25.7 µM;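 also: cellular ATP luminescence as a viability measure; nearly all actives have a fitted effect of over 70% in size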
# Summary of the method: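 Luminescent ATP read-out (CellTiter-Glo) after 24 h compound exposure of native S16 rat Schwann cells at 37 °C. Signals were normalized between cell-free wells and DMSO-treated cells, set as 0% activity.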
# [5] = S16 Schwann cell PMP22 intronic element firefly luciferase assay (AID 624032); details: S16 rat Schwann cells, PMP22 element FLuc, 24 h; series mostly up to 25.7 µM; also: nearly all actives have a fitted effect of over 30% in size
# Summary of the method: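 Luciferase reporter of PMP22 intronic-element expression in stably transfected S16 rat Schwann cells, read by ONE-Glo luminescence after 24 h compound exposure at 37 C. Activity scaled between DMSO (0%) and positive-control PTC124; concentration-effect curves quality-classified.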
# [6] = S16 Schwann cell PMP22 intronic element beta-lactamase assay (AID 624044; calls by dose curve; also: nearly all actives have a fitted effect of over 15% in size); details: S16 rat Schwann cells, PMP22 element beta-lactamase FRET, 24 h; series mostly up to 17.1 µM
# Summary of the method: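 Rat S16 Schwann cells with beta-Lac driven by a PMP22 intronic element, compound-treated 24 h at 37 °C. LiveBLAzer FRET B/G read: 460 nm normalized to potassium clavulanate vs DMSO; 535 nm FRET as viability; concentration-effect curves classified.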
# [7] = NCATS anti-infectives library activity on HEK293 viability as a counter-qHTS vs the C. elegans viability qHTS (AID 1745854); details: HEK293 viability counter-screen; series mostly up to 41.8 µM;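 also: HEK293 cells exposed to compounds for 24 hr before the viability read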
# Summary of the method: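 HEK293 cells (1,500/well) exposed 24 hr at 37C to 1:5 titrations, up to 41.7 uM final; counter-screen to a C. elegans viability qHTS. Viability by CellTiter-Glo luminescence after 10 min at room temperature; digitonin as control.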
# [8] = molecular target: Phospholipid hydroperoxide glutathione peroxidase GPX4 (Homo sapiens) (UniProt P36969); assay: Primary qHTS Assay for Inhibitors of Recombinant Selenoprotein Glutathione Peroxidase 4 (GPX4) (AID 1845192); details: recombinant GPX4, GR-coupled NADPH fluorescence, 15 min; series mostly up to 50 µM; also: nearly all actives have a fitted effect of over 65% in size
# Summary of the method: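 NADPH consumption, followed by fluorescence at 340/450 nm between 0 and 15 min, reports GPX4 activity via coupled glutathione reductase (100 nM). Enzyme 200 nM was pre-exposed to compound 30 min; 0.5 mM cumene hydroperoxide and 1 mM GSH served as substrates.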
# [9] = qHTS profiling for inhibitors of Plasmodium falciparum proliferation (AID 504749); also: nearly all actives have a fitted effect of over 60% in size; details: P. falciparum in erythrocytes, SYBR Green DNA, 72 h, at 28.7 µM (top of the series)
# Summary of the method: (§1)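 Infected RBCs, 0.3% parasitemia/2.5% Hct final; cpd 72 h, 37 C, 5% CO2; lysis buffer with saponin/triton/SYBR Green I, o/n RT dark; FI 485/535; norm. to artemisinin (0.29 uM) and DMSO.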
# 3D7 = assay: as above; details: P. falciparum in erythrocytes, SYBR Green DNA, 72 h; series mostly up to 12.8 µM
# Summary of the method: as §1
# 7G8 = assay: as above; details: P. falciparum in erythrocytes, SYBR Green DNA, 72 h; series mostly up to 12.8 µM
# Summary of the method: as §1
# AA1029 = assay: as above; details: P. falciparum in erythrocytes, SYBR Green DNA, 72 h; series mostly up to 12.8 µM
# Summary of the method: as §1
# AS120 = assay: as above; details: P. falciparum in erythrocytes, SYBR Green DNA, 72 h; series mostly up to 12.8 µM
# Summary of the method: as §1
# ATS189 = assay: as above; details: P. falciparum in erythrocytes, SYBR Green DNA, 72 h; series mostly up to 12.8 µM
# Summary of the method: as §1
# C2A = assay: as above; details: P. falciparum in erythrocytes, SYBR Green DNA, 72 h; series mostly up to 12.8 µM
# Summary of the method: as §1
# CP185 = assay: as above; details: P. falciparum in erythrocytes, SYBR Green DNA, 72 h; series mostly up to 12.8 µM
# Summary of the method: as §1
# CP191 = assay: as above; details: P. falciparum in erythrocytes, SYBR Green DNA, 72 h; series mostly up to 12.8 µM
# Summary of the method: as §1
# CP192 = assay: as above; details: P. falciparum in erythrocytes, SYBR Green DNA, 72 h; series mostly up to 12.8 µM
# Summary of the method: as §1
# CP194 = assay: as above; details: P. falciparum in erythrocytes, SYBR Green DNA, 72 h; series mostly up to 12.8 µM
# Summary of the method: as §1
# CP201 = assay: as above; details: P. falciparum in erythrocytes, SYBR Green DNA, 72 h; series mostly up to 12.8 µM
# Summary of the method: as §1
# CP203 = assay: as above; details: P. falciparum in erythrocytes, SYBR Green DNA, 72 h; series mostly up to 12.8 µM
# Summary of the method: as §1
# CP211 = assay: as above; details: P. falciparum in erythrocytes, SYBR Green DNA, 72 h; series mostly up to 12.8 µM
# Summary of the method: as §1
# CP215 = assay: as above; details: P. falciparum in erythrocytes, SYBR Green DNA, 72 h; series mostly up to 12.8 µM
# Summary of the method: as §1
# CP217 = assay: as above; details: P. falciparum in erythrocytes, SYBR Green DNA, 72 h; series mostly up to 12.8 µM
# Summary of the method: as §1
# CP237 = assay: as above; details: P. falciparum in erythrocytes, SYBR Green DNA, 72 h; series mostly up to 12.8 µM
# Summary of the method: as §1
# CP238 = assay: as above; details: P. falciparum in erythrocytes, SYBR Green DNA, 72 h; series mostly up to 12.8 µM
# Summary of the method: as §1
# CP247 = assay: as above; details: P. falciparum in erythrocytes, SYBR Green DNA, 72 h; series mostly up to 12.8 µM
# Summary of the method: as §1
# CP250 = assay: as above; details: P. falciparum in erythrocytes, SYBR Green DNA, 72 h; series mostly up to 12.8 µM
# Summary of the method: as §1
# CP252 = assay: as above; details: P. falciparum in erythrocytes, SYBR Green DNA, 72 h; series mostly up to 12.8 µM
# Summary of the method: as §1
# CP256 = assay: as above; details: P. falciparum in erythrocytes, SYBR Green DNA, 72 h; series mostly up to 12.8 µM
# Summary of the method: as §1
# CP260 = assay: as above; details: P. falciparum in erythrocytes, SYBR Green DNA, 72 h; series mostly up to 12.8 µM
# Summary of the method: as §1
# CP262 = assay: as above; details: P. falciparum in erythrocytes, SYBR Green DNA, 72 h; series mostly up to 12.8 µM
# Summary of the method: as §1
# Chain of ATP-dependent 6-phosphofructokinase (Trypanosoma brucei brucei) (O15648 whole entry, looked up): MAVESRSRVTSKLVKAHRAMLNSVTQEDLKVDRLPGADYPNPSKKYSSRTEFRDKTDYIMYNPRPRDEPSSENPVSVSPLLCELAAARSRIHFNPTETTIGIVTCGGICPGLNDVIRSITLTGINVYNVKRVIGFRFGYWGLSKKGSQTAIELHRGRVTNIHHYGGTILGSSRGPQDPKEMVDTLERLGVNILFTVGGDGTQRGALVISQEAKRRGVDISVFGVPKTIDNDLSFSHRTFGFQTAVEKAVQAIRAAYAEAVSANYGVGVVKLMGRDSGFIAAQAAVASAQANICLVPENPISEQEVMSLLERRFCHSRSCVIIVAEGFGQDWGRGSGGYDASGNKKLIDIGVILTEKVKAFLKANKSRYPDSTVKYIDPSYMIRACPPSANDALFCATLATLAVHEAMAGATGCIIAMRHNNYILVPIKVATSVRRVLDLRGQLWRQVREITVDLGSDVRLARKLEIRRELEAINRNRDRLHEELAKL
# Chain of Luciferin 4-monooxygenase (Photinus pyralis) (P08659 whole entry, looked up): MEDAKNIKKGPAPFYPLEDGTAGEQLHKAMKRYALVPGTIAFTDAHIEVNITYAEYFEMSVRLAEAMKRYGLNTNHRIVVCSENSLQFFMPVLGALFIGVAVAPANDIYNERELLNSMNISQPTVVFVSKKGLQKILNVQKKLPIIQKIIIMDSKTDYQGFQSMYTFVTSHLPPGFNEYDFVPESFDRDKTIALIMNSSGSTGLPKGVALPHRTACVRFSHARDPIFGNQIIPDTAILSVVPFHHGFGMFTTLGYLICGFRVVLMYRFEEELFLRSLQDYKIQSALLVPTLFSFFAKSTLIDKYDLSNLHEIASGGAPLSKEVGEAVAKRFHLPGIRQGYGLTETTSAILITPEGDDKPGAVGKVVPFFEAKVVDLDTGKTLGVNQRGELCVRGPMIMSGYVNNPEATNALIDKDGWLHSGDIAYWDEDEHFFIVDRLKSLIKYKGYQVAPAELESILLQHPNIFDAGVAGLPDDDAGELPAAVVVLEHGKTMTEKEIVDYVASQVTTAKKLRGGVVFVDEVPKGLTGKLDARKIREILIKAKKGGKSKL
# Chain of Ubiquitin carboxyl-terminal hydrolase 1 (Homo sapiens) (O94782 whole entry, looked up): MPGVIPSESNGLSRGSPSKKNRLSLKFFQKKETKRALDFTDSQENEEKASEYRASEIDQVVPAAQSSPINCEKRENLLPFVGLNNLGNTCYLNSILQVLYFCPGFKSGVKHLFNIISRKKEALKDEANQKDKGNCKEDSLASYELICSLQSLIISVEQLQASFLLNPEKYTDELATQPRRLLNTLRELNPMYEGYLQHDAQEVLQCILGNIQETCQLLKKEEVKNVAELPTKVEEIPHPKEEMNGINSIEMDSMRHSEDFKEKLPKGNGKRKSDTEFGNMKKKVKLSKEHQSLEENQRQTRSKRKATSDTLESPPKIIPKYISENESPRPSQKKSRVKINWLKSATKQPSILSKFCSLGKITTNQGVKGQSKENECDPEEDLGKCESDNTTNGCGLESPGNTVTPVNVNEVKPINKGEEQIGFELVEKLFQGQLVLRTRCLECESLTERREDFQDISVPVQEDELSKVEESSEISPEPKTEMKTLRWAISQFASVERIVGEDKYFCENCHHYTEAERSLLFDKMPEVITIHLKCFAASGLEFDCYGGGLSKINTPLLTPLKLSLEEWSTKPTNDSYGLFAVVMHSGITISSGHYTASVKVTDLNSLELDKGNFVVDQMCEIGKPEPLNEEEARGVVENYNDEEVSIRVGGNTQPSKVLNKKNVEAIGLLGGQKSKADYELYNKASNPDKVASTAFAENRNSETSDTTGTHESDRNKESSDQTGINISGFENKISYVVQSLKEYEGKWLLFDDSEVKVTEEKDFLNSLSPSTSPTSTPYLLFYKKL
# Chain of Phospholipid hydroperoxide glutathione peroxidase GPX4 (Homo sapiens) (P36969 whole entry, looked up): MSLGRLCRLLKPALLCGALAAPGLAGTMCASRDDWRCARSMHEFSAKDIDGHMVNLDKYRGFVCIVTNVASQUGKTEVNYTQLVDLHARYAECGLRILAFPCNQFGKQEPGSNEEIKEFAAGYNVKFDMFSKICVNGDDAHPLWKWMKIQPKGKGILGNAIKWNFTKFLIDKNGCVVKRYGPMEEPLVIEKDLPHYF
smiles,measurement,setting,value
Nc1nc(NC2CC2)c2ncn([C@H]3C=C[C@@H](CO)C3)c2n1,outcome,[1],inactive
same,Potency,[2],inactive
same,Potency,[3],11.4 µM (active)
same,outcome,[4],inactive
same,Potency,[5],inactive
same,Potency,[6],inactive
same,outcome,[7],inactive
same,Potency,[8],inactive
same,"activity, negative = inhibition",[9]; parasite line A,8.14%
same,"activity, negative = inhibition",[9]; parasite line B,1.25%
same,Potency,3D7,inactive
same,Potency,7G8,inactive
same,Potency,AA1029,inactive
same,Potency,AS120,inactive
same,Potency,ATS189,inactive
same,Potency,C2A,inactive
same,Potency,CP185,inactive
same,Potency,CP191,inactive
same,Potency,CP192,inactive
same,Potency,CP194,inactive
same,Potency,CP201,inactive
same,Potency,CP203,inactive
same,Potency,CP211,inactive
same,Potency,CP215,inactive
same,Potency,CP217,inactive
same,Potency,CP237,inactive
same,Potency,CP238,inactive
same,Potency,CP247,inactive
same,Potency,CP250,inactive
same,Potency,CP252,inactive
same,Potency,CP256,inactive
same,Potency,CP260,inactive
same,Potency,CP262,inactive
